# In all, about 4,500 sequences were measured (“median log2 fold change of GCK-ALFA target abundance (FLAG IP / Myc IP barcode read proportion)”: median about 0.078, lowest 2% from about -0.6 on). Only a selection was taken, and the lowest values are over-represented in it overall.
# B1: GBRAP_11_2908 (protein)
# chain: KKEKLKEAAKLAEKAAKLIEQLIKNGADDKELWAEAEKAAEELLKLAKEYLDESTVELAEYALELLKKAQADPKNAQQYLNEALATVRVILGQILLAIEE
# B2: GBRAP_78_6697 (protein)
# chain: EVEELLEKALELLDQALKLSKQLPEDLRNEVTYHLVEAITDLEEAIEEGADLEELKEALEHLDKAIALVKANDTPLTQPLLKLLTEAKKLLEEAIKKLEE
# B3: GBRAP_125_3109 (protein)
# chain: SEDELLAALRALARALGFSEEEAEEAAELARRFSLRQTLYAIFLAEGEEELADLVEQLTEEQARAALAALAAWLAAHPDATKEEVLAQARAILEAELARA
# B4: GBRAP_9_7186 (protein)
# chain: MQEKKEKILEEVKEELELAIEVAPEEYKELIKEKTEEVLKELEKAVKDENTTLEELLKKLEELFEKLIEIAKKNVPKETYLQIEAILGTAILSAEEIIEE
# B5: GBRAP_26_5464 (protein)
# chain: MEEAFREASDRVDEIAAKLSNPEAAAAVRAEADTILLELEERIEAGEDIEKAVKEAEEEFLKEAREIGKEEGLPEEEIERLEKELSEVFKELEERLKKAK
# B6: GBRAP_160_4037 (protein)
# chain: NEKLKKLKKFAEEVFEEAKELVEGTSVEEAAVIIDVAAGEIIMEAVELGIDDDELEDFIDEIGDEAVAYLLAHPDLSEEEIKELIEEAREKVLEKIDEAE
# B7: GBRAP_160_4038 (protein)
# chain: NEKLEKLAKFAEEVFKEAEELIKGTTVEEAAVIVDVATGEIIMEAVELGIDNDELEDFIDEIGDEAVAYLLAHPDLTEEEIQALVKEAKEKILKKIKEAS
# B8: GBRAP_52_6009 (protein)
# chain: MREELRERLEEALALVRAGRLEEARALVTELVESLDEEELELLIELLAEMAREAAPEDFDAVWTLAELVAEEMRRAGKDEVLADLLEARVAAALYEAEQR
# B9: GBRAP_52_5877 (protein)
# chain: MLEEAVKLLEEAVKAKKEGKEKELKEILKKIVEEFSEETILAAVKKLAEKVLTKSLEEAEAFYETVELLSDILLEAGKSEEIASLMEAIAGATLYTVEQK
# B10: GBRAP_11_2629 (protein)
# chain: KKEILKKKAELAKKLAEKVEKLLKEGVDNEELLKEIEKLLKEIAELTEKYGTEADKSLVEVAKELFEEAKKDKENKEKYLKELLAAAKVLEGDYLLEIEE
# B11: GBRAP_35_5618 (protein)
# chain: MSDEELTDMLVDLIEDATAAVPDVSVETLAAIAASLSRAVRSLAEELAGNAENLRRLADAVEALRDAIERHHGDDPLAQETIAALTATAEEIRARAAASE
# B12: GBRAP_160_4664 (protein)
# chain: SEEIEKLLEEIRELLLETLDWTKDLDPASREALLRAAVGDVLQLLFENPLVTDEVEDYAEEVLEEMREYVLANPDLTDEEREALVDEVVDKIREKILEES
# B13: GBRAP_11_2937 (protein)
# chain: EKEKLKKAQELAKEAQELLKKIQKAGKLDEELLKKAQELLKKAAELAKELGLEEEQKDLELAQELLEEVQKAGKLDETKVAAAQALVFDVAHELEEKLEE
# B14: GBRAP_52_6133 (protein)
# chain: MREELREKVLELLELVKAGKLEEAKKRLLKIAKELSDEELREFAREFAEVVRELPPEDLDAAAELLELAEEALEEAGRPEELISLLIGEGARALYEVEQR
# B15: GBRAP_11_2673 (protein)
# chain: MKEKLLEAAELAEKAAKLVEELIKEGVDNEELLKELKKLLEELKKLAKEYLSKALQKDVEVAEELFKELLEDEENRLEYAEQLLAALRVLEGNLLLEADE
# B16: GBRAP_52_6314 (protein)
# chain: MSERMEELARRLLELMLAGDEEGARALIRELVKTLSEEELLLLAEELARLAKTLDAEGLDALARLLELIEDEMEEEGVDERIIAEIRGIIITAIYEAEQR
# B17: GBRAP_53_6413 (protein)
# chain: AEAEIAALRAEVKATARAAAAADEATLAALVAEIGALLAALKAAGMPDEELTALAEEVARTLRAAGAPDSALVALAGHLAALGLEEATAAVAEEAVEELE
# B18: GBRAP_35_5548 (protein)
# chain: DSDEETAEMLVDTIEDIVEALPDVSEEDRVALAEAALRLARDLVELQPKNKELIKRAIEALERIKEIIEESDLPEEVRERLVREIEELIEELKKILEENE
# B19: GBRAP_35_5549 (protein)
# chain: DSDREIAEMLVDTIEDIVEALPDVSEEDKIALAKAAIRLARDLVELKPKDEELIKRAIEALERIKEILEESDLPEEDKEELIEEIEELIEELKKLLEENK
# B20: GBRAP_122_2955 (protein)
# chain: SKEEEVERLVEETVEAAKKGDFAATILEALKEAAERFDAESLIRLAERLAERARELGKEAEAALAFATAAQWLLEERPELAEAADRLLELADELLDLLEE
# B21: GBRAP_166_4966 (protein)
# chain: MEEEIKEEFKKYLEELKEKMKKANEEEKLELLAEAAEKLREAKEAGVSRETLRELIRYLIELAKEVGLTDSQVYGALSILADLDEEEIDILEEEIAEVRA
# B22: GBRAP_166_4889 (protein)
# chain: STEEAIREIERLAEEAIANIAALTPEELLAVFIEMVEIVERAGATPELRAALAEAAARIVAAAVAAGRDWDEVESLALAAVGDDEELLDAVEATLAALRA
# B23: GBRAP_74_6553 (protein)
# chain: SAALKKEIDAAAKAGDADKLIKLARKAVKEGDIDVAVHALGQLAKLAVKKAKAGDYDELDKLIDAIVEILEKVPDEALTDETWKAIAAAIKAAIEAEKAR
# B24: GBRAP_160_4776 (protein)
# chain: SEKEEKLKKKIKEAKEEILESIDTLSPEETLTVAIGETGDIIMEAEELEFDNEELLDSIDEIMDELIEELEKNKNASPEEKKKIVEEKFEKLLKELEKLT
# B25: GBRAP_160_4428 (protein)
# chain: SEKLKKAKEKIEEIIEETVEMMKGQSAEERQVLVRVARGEIILELEELGLLTDEVDEVIDEEFDEIVEYIAENPDISDEELRELLEEAREKILKELEKVS
# B26: GBRAP_14_3860 (protein)
# chain: VEALVKAVERTAESTKELIAEIAPEHAEEIKAKVEELAKEIIEKIKKENLNIEEVEELVDEAAEKLGAYMREKGYLSDTEIAAFKAHLLSEFLLELEEIE
# B27: GBRAP_160_4725 (protein)
# chain: EEEIKEFVEEFREEFLETLELTKDESKENAKALFRGTAGEILQDAFENPFLTDEQEDVVAEILDELVEELEKNFDASLEEKKEIVEEKMEELLEKLLELS
# B28: GBRAP_128_3486 (protein)
# chain: STEEVVAKTKELMEKIKNSSLEEVEEIARELVELLGQADPESREAATEVILEKLKELSAEKLEILADVLRERQPELDPFGAEQAAEIQVEALNEAEEKEE
# B29: GBRAP_52_6313 (protein)
# chain: MREEMRAQAEELLALMLAGDRDGARALAEELVATLSEEELLLLAEELAKLSETLNAEELDKAMELLEILEDVMEEAGVDERVIAEIRGIVITAIYKAEQK
# B30: GBRAP_52_6312 (protein)
# chain: MHERMRELAEELLELMLAGDREGARALAREIVATLSEEELLLLAEELAELAEELDEEELEKAAELLFILEDEMEAAGVDERVIAEMLGIIITAIYKAEQK
# Target: GABARAP, O95166
# Assay: median log2 fold change of GCK-ALFA target abundance (FLAG IP / Myc IP barcode read proportion) (log2 ratio); each designed protein is fused to an ALFA-tag nanobody in HEK293 cells to bring the named protein to FLAG-tagged glucokinase (GCK); Myc marks an untargeted standard; higher = target protein stabilised (more abundant)
# Details: target protein: 3xFLAG-MCP-GCK-ALFA reporter; HEK293 landing pad (RPLP)
# Method in brief: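 Sequencing of reverse-transcribed, amplified circular RNA barcodes from anti-FLAG and anti-Myc immunoprecipitates provided the readout for an ALFA-nanobody-fused binder library recombined into HEK293 landing-pad cells. Those cells were induced with 2 μg mL^−1 doxycycline, transfected with a plasmid expressing a FLAG-tagged target and a Myc-tagged standard, and lysed after 48 h. Target abundance is the per-binder median log2 ratio of FLAG to Myc barcode read proportions. Only barcodes at a proportion of ≥10^−7 in both replicates and binders with ≥3 barcodes per replicate were kept, with a 10^−6 pseudocount added before the two replicates were pooled.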
# GABARAP, O95166, sequence (O95166 whole entry, the tested form may be a part): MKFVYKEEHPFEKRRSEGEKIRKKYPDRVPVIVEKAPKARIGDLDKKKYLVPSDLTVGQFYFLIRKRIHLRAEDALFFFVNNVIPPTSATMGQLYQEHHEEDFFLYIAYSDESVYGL
row,Binder,median log2 fold change
1,B1,0.209
2,B2,0.0855
3,B3,-0.77
4,B4,-0.362
5,B5,0.274
6,B6,-0.581
7,B7,-0.621
8,B8,-0.0383
9,B9,0.168
10,B10,0.182
11,B11,-1.48
12,B12,-0.406
13,B13,0.139
14,B14,0.086
15,B15,0.0764
16,B16,-0.236
17,B17,0.295
18,B18,-0.485
19,B19,-0.761
20,B20,-0.119
21,B21,-0.12
22,B22,0.108
23,B23,-0.699
24,B24,0.018
25,B25,0.0554
26,B26,0.302
27,B27,0.0697
28,B28,0.224
29,B29,-0.0291
30,B30,-0.795
